Assay outcomes deposited in PubChem by National Center for Advancing Translational Sciences (NCATS).
Sampled rows, rich in hits. Any-hit rate of the full collection: about 2.5%.
WRN helicase inh: blocks human WRN helicase | Potency, µM (highest dose often 114 µM), for inactives: at the highest dose activity change, negative = inhibition, actives largely listed as inhibitors | Q14191 | WRN helicase unwinding, fluorescent forked duplex, kinetic | 360,000 tested, 0.46% active; also: % is scaled to controls: 0 for no effect and ±100 for the full control effect; nearly all actives have a fitted effect of over 55% in size
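Kinetic fluorescence helicase assay: unwinding of a quenched forked DNA duplex (100 nM final) with 2 mM ATP final raises red fluorescence (525/598 nm). Compounds sat 15 min at room temperature with 20 nM WRN beforehand.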
Pol kappa inh: inhibitors of human DNA polymerase kappa | 400,000 tested, 0.53% active | AID 588579 | purified Pol kappa, fluorescent DNA synthesis assay, 10 min | Potency, µM (series often up to 107 µM), inactives show at the highest dose activity, negative = inhibition, hits mostly inhibitors; also: % is scaled to controls: 0 for no effect and ±100 for the full control effect
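Kinetic fluorescence readout at 0 and 10 min followed reaction start with substrate at 50 nM final. Beforehand, enzyme (10 nM Pol kappa) stood 15 min with compound at room temperature; buffer-only wells were negative controls.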
L3MBTL1 block: blocks human L3MBTL1; Q9Y468; AlphaScreen L3MBTL1–H3K9me1 peptide binding; Potency, µM (top dose mostly 57.1 µM), without a hit: at the top dose activity, negative = inhibition, most hits filed as inhibitors; 230,000 tested, 0.66% active; AID 485360; also: % is scaled to controls: 0 for no effect and ±100 for the full control effect; nearly all actives have a fitted effect of over 60% in size
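First, the protein-peptide complex forms for 30 min at room temperature (L3MBTL1 50 nM, biotinylated H3K9me1 peptide 75 nM). Next, compounds are pin-transferred and incubated 30 min. Finally, AlphaScreen beads are added and read after 30 min.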
Pol iota inh: DNA polymerase iota (human) inhibition; Q9UNA4; Pol iota fluorescent replication assay, 10 min; Potency, µM (titrated, usually from 115 µM), for the others: top-dose activity, negative = inhibition, actives largely listed as inhibitors; 390,000 tested, 1% active
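Fluorescent replication assay read twice, at 0 min and 10 min after adding 50 nM (final) substrate. Enzyme (10 nM) and compounds were first incubated 15 min at room temperature; enzyme-free buffer wells were negative controls.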
Pol eta inh: DNA polymerase eta (human) inhibition; Q9Y253; recombinant Pol eta, fluorescent DNA replication assay; Potency, µM (series often up to 114 µM), for inactives: at the top dose activity change, negative = inhibition, actives largely listed as inhibitors; 390,000 tested, 1.2% active; AID 588591; also: % is scaled to controls: 0 for no effect and ±100 for the full control effect
Target sequence (Q9Y253 whole entry, looked up): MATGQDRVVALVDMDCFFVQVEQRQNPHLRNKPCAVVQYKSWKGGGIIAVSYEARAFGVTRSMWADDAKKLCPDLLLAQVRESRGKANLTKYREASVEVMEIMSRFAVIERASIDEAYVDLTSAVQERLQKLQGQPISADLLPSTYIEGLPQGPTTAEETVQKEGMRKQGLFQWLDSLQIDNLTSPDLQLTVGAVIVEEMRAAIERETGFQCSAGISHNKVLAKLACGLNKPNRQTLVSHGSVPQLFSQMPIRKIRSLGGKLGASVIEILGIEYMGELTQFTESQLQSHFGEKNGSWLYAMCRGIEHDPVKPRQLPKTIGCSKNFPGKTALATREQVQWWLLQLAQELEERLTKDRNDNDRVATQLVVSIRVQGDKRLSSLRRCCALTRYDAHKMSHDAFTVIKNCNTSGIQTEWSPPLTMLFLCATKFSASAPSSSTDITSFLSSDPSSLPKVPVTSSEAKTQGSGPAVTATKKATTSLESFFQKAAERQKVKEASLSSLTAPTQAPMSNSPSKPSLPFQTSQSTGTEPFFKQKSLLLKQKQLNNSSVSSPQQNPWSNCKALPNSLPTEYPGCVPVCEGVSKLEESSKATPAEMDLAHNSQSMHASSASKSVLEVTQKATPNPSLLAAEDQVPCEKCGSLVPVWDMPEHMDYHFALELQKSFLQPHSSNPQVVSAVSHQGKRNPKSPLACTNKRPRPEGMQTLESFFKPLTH
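Pol eta (10 nM) was preincubated with compounds for 15 min at room temperature, after which fluorescent replication substrate (50 nM final) was added to start the reaction. Fluorescence was read kinetically at 0 and 10 min.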
POLB inh: DNA polymerase beta (human) inhibition; P06746; Pol beta primer extension/strand displacement, fluorescence kinetic; Potency, µM (highest dose often 114 µM), for the others: at the top dose activity change, negative = inhibition, actives largely listed as inhibitors; 340,000 tested, 1.3% active; AID 485314; also: % is scaled to controls: 0 for no effect and ±100 for the full control effect
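Values derive from four-parameter Hill fits of normalized kinetic data: reads at 0 and 10 min following addition of 50 nM substrate to 10 nM Pol beta preincubated 15 min with compound.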
Starred values were filed as active, the others as inactive; u = inconclusive; x = no result shown; ! = not active in a repeat; [ ] = dose if it differs, or a comment. Calls follow the shape of the dose curve; as a rule, active = well fitted curve in the direction sought with a large enough effect; inconclusive = small, poorly fitted or top-dose-only effect, or another doubt; inactive = no such curve, though single readings can be large; an effect the other way counts as inactive or inconclusive. Potency is read from the fitted curve at half-maximal effect.

SMILES	WRN helicase inh	Pol kappa inh	L3MBTL1 block	Pol iota inh	Pol eta inh	POLB inh
C[C@H](CO)N1C[C@H](C)[C@H](CN(C)C(=O)OCc2ccccc2)OCc2cnnn2CCCC1=O	-5.4%	x	x	x	-6.0%	x
CC(=O)c1ccccc1OCC(O)CN1CCN(CCN2C(=O)c3cccc4cccc(c34)C2=O)CC1 (stereo not drawn)	16.5%	-15.2%	-8.5%	22.5%	-1.2%	39.8µM*
Cc1nn(-c2ccccc2)c(Cl)c1/C=C1\SC(=S)N(CCCCCC(=O)O)C1=O	-22.8%	-6.6%	-25.7%	-18.0%	25.1µM*	27.4%
CC1CC(C)CN(C(=O)CNS(=O)(=O)c2cccs2)C1 (stereo not drawn)	14.3%	-8.0%	x	-16.3%	3.3%	39.9%
COC(=O)[C@]1(Cc2ccccc2)N[C@H](CN(C)C(C)=O)[C@@H]2C(=O)N(C)C(=O)[C@@H]21	-4.2%	-3.7%	-8.0%	38.9%	-16.2%	x
Cc1ccc(NC(=O)CCNC(=O)c2ccc(Cl)cc2)nc1	10.4%	-2.5%	x	26.8%	11.4%	5.4%
Cn1c(SCC(=O)NC2CC2)nnc1C1CC1	8.5%	-19.0%	x	9.5%	-7.3%	0.7%
CCOc1ccc2[nH]c3c(NCCN(C)C)ncnc3c2c1	x	x	x	x	x	56.2µM*
N=C1C(c2nc3ccccc3s2)=C(O)CN1NC(=O)c1ccco1	-13.9%	-34.6%	-1.9%	u	-4.0%	25.1µM*
CCCOc1ccccc1C(=O)Nc1ccc(-c2nc3ccc(C)cc3s2)cc1	x	-5.4%	x	-4.5%	-5.2%	0.1%
COc1ccccc1CCNC(=O)CSc1ccc(-c2ccco2)nn1	-9.9%	-22.9%	x	u	-16.0%	15.8µM*
O=c1[nH]c2ccc(S(=O)(=O)Nc3ccc(Cl)cc3)cc2o1	-4.7%	2.3%	x	-7.3%	-10.7%	19.8%
NS(=O)(=O)c1ccc(N/N=C/c2ccc(C(=O)O)cc2)c([N+](=O)[O-])c1	-13.6%	-14.1%	0.5%	-6.6%	-18.7%	19.8%
COc1ccc2c(c1)n([O-])c1c([n+]2=O)CCC1	-13.5%[57.1 µM]	-20.0%	x	u	22.4µM*	-3.2%
CCN(CC)S(=O)(=O)c1ccc2c(c1)N(CC(=O)N(C)Cc1ccccc1)C(=O)CO2	x	-5.4%	x	45.6%	-9.0%	23.7%
COCc1cc(C)nc(SCC(=O)c2ccc(O)c(O)c2)c1C#N	u	u	-3.5%	22.4µM*	44.7µM*	u
CCOC(=O)[C@@H]1[C@H]2COc3cc(OC)ccc3[C@H]2N2C(=O)N(c3ccccc3)C(=O)[C@]12C	-5.0%	-1.4%	-0.3%	-1.9%	-1.8%	x
CC1(C#N)c2ccccc2C(Br)=CN1C(=O)c1ccccc1 (stereo not drawn)	-7.2%	-13.4%	1.1%	-8.8%	-15.2%	x
O=C1S/C(=C\c2ccc(O)c([N+](=O)[O-])c2)C(=O)N1Cc1cccc([N+](=O)[O-])c1	-8.3%[11.6 µM]	u	u	u	u	31.6µM*
O=C(O)CCCN1C(=O)/C(=C\c2ccccc2OCc2ccccc2)SC1=S	u	-14.4%	x	u	79.4µM*	u
O=C(CCCOc1ccccc1)Nc1nnc(C2CCCO2)s1 (stereo not drawn)	-12.9%	u	-8.8%	u	u	31.6µM*
COc1ccc(S(=O)(=O)/N=C2\C=C(Nc3ccc(O)cc3)C(=O)c3ccccc32)cc1	-0.3%[11.6 µM]	-15.2%	x	u	u	-23.5%
O=C(N/C(=C/c1cccc([N+](=O)[O-])c1)C(=O)N1CCCC1)c1ccccc1	3.0%	-0.5%	x	3.1%	-21.3%	8.6%
Cc1ccccc1Cc1c(C)nc2nc(SCC(=O)NC(C)c3ccccc3)nn2c1C (stereo not drawn)	x	3.5%	x	-6.7%	-21.2%	-11.1%
COc1ccc2[nH]c3c(NCc4ccco4)ncnc3c2c1	-34.4%	-22.4%	-11.4%	79.4µM*!	u	u
O=c1cc(CSc2ccc(Cl)cc2)[nH]c2[nH]n(-c3ccccc3)c(=O)c12	-20.3%	u	u	u	-16.3%	39.8µM*
CC1CCCN(C(=O)c2ccc(COc3ccccc3Br)cc2)C1 (stereo not drawn)	-10.3%	-2.1%	x	-17.9%	-12.6%	-19.6%
